Data from PubChem BioAssay AID504848 (National Center for Advancing Translational Sciences (NCATS), 2011).
In all, about 2,300 compounds went through this assay and about 1,400 (61%) were called active. Another 29% or so got no clear call; they are omitted. The set was probably picked from earlier hits. The list shows a part of the results. A number with no mark means an inactive call. The call rests on the fitted dose curve; in most records, active means well fitted inhibition curve with a large enough effect; inconclusive means small, poorly fitted or top-dose-only effect, or effect the other way; inactive means no such curve, though single readings can be large or run the other way.

Assay: Confirmation screen for delayed death inhibitors of the malarial parasite plastid, 96 hour incubation; further: nearly all actives have a fitted effect of over 60% in size
Conditions: P. falciparum luciferase growth in erythrocytes; series mostly up to 28.7 µM; activity change, negative = inhibition: at the top concentration
Procedure, shortened: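 Erythrocytes infected with luciferase-expressing P. falciparum (2% hematocrit, 0.1% parasitemia final) in RPMI 1640 with 0.5% Albumax, exposed to compounds 96 h at 37 C, 5% CO2. Growth inhibition read as decreased luciferase luminescence.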
On the % scale 0 is the no-effect control and ±100 the full control effect; potency means the concentration at half of the fitted maximal effect.

Structure (SMILES) | Potency | activity change, negative = inhibition [%]
Cc1c(C#N)c(NC(=O)CCl)n(Cc2ccccc2)c1C | 4.47 µM (active) | –
Cc1ccc(-c2nc(-c3cccnc3)sc2CC(=O)Nc2ccc(C)c(Cl)c2)cc1 | 4.47 µM (active) | –
Cc1ccc(-c2cc(=O)c3ccc(F)cc3[nH]2)cc1 | 3.98 µM (active) | –
COc1cc(NC(=O)C2CCN(S(=O)(=O)c3ccc(N4CCCC4=O)cc3)CC2)cc(OC)c1 | 5.01 µM (active) | –
COc1ccc(C(=O)Nc2c(N)nc(SCC(=O)Nc3ccc(NC(C)=O)cc3)[nH]c2=O)cc1OC | 12.6 µM (active) | –
COc1ccc2cc3[n+](cc2c1OC)CCc1cc2c(cc1-3)OCO2 | 0.501 µM (active) | –
CSc1c(CC(=O)Nc2ccccc2)n(C)c2ccccc12 | 8.91 µM (active) | –
O=C1C(=O)c2ccccc2C(O)=C1c1cccc([N+](=O)[O-])c1 | 10 µM (active) | –
CCc1nnc(NC(=O)CSc2nc3cccnc3n2C2CCCCC2)s1 | – | -93.7
CC(Sc1nc2cc(Cl)ccc2s1)C(=O)Nc1cccc(S(=O)(=O)N2CCOCC2)c1 (stereo unspecified) | 12.6 µM (active) | –
COc1ccc(C)cc1-n1c(SCC(=O)Nc2cc(C)on2)nc2sc(C)c(C)c2c1=O | 2 µM (active) | –
COc1ccccc1CNC(=O)c1ccc(-c2ccccc2Cl)o1 | 6.31 µM (active) | –
O=C(CCCl)Nc1nc2c(s1)CCc1ccccc1-2 | 11.2 µM (active) | –
COc1ccc(Nc2cccc(Cl)c2)c(C(=O)O)c1 | – | -20.8
COC(=O)c1ccc(NC(=O)C[n+]2ccccc2C)cc1 | 12.6 µM (active) | –
Cc1onc(-c2c(Cl)cccc2Cl)c1C(=O)N=C(N)N1CC(C)OC(C)C1 (stereo unspecified) | 7.08 µM (active) | –
CCC(=O)Nc1cccc(C(=O)/C=C/c2ccccc2)c1 | 12.6 µM (active) | –
O=C(NCc1ccccc1)C1=C[C@@H](c2coc3ccccc3c2=O)C[C@@H](OCc2ccc(CO)cc2)O1 | 7.08 µM (active) | –
COc1ccc(C(=S)N2CCN(c3ccccc3C)CC2)cc1 | 12.6 µM (active) | –
COC(=O)c1ccc(CNCC(=O)Nc2ccc(C(=O)OC)cc2)cc1 | – | -15.1
CCOC(=O)CSc1nnc(NC(=O)c2cccc([N+](=O)[O-])c2)s1 | 11.2 µM (active) | –
COc1ccc(C)cc1NC(=O)C1CCN(S(=O)(=O)c2ccc3c(c2)NC(=O)CO3)CC1 | 7.94 µM (active) | –
O=C(CCl)Nc1ccc(Sc2ccc(NC(=O)CCl)cc2)cc1 | 2.51 µM (active) | –

Structure (SMILES) | Potency | activity change, negative = inhibition [%]
CC(C)N(c1ccccc1)c1ccc(NC(=O)CCl)cc1 | 2.51 µM (active) | –
N#Cc1cc(S(=O)(=O)c2ccccc2)c(N)[nH]c1=O | – | -5.71
COc1ccc2c(c1)c(CC(=O)Nc1nnc(C3CC3)s1)c(C)n2C(=O)c1ccc(Cl)cc1 | 10 µM (active) | –
O=C(CCl)Nc1cccc(S(=O)(=O)NC2=NCCC2)c1 | 0.794 µM (active) | –
Cn1c(Cc2cccc3ccccc23)nnc1SCc1ccc([N+](=O)[O-])cc1 | 12.6 µM (active) | –
CC1CCCN(c2ccc(F)cc2N)C1 (stereo unspecified) | 8.91 µM (active) | –
CSC1=NC(C)(C)C=C(/C=C/c2c(Cl)cccc2Cl)N1 | 10 µM (active) | –
CC(C)C[C@H](NC(=O)c1nc[nH]c1C(=O)N(C)Cc1ccccc1)C(=O)OC(C)(C)C | 10 µM (active) | –
O=C(C1CCC1)N1CCc2cc(S(=O)(=O)NCc3ccco3)ccc21 | – | -14.6
Cc1ccccc1C1=NC(C(F)(F)F)(C(F)(F)F)c2c(n(-c3ccc(F)cc3)c(=O)[nH]c2=O)N1 | 11.2 µM (active) | –
Cc1[nH]c(=O)c(C(=O)/C=C/c2ccccc2F)c2c1CCCC2 | 5.62 µM (active) | –
C=CCNC(=O)c1onc(CSc2cccc3ccccc23)c1C(=O)O | – | -23.7
Cc1cc(=O)nc2c3ccccc3n(CC(=O)NCCC3=CCCCC3)n12 | 8.91 µM (active) | –
O=C(Nc1ccc(F)cc1F)c1ccc2c(c1)[nH]c(=O)n2Cc1ccc(F)cc1 | 14.1 µM (active) | –
N#Cc1cc(Oc2cccc3cccnc23)c(-n2nnc3ccccc32)cc1C#N | 5.62 µM (active) | –
C=CCN1C(=O)[C@@H]2Cc3c([nH]c4ccccc34)C(c3ccc(O)cc3)N2C1=S (stereo partly specified) | 12.6 µM (active) | –
Cc1cc2nc3c(=O)[nH]c(=S)[nH]c3nc2cc1NC(=O)C(F)(F)F | 14.1 µM (active) | –
COc1cc(C(=O)/C=C/c2cccnc2)ccc1O | 5.01 µM (active) | –
O=S(=O)(c1ccc(OCC(O)CN2CCN(c3ccc(F)cc3)CC2)cc1)N1CCOCC1 (stereo unspecified) | 12.6 µM (active) | –
COc1ccc2cc3cc(C(=O)Nc4ccc5c(c4)OCO5)oc3nc2c1 | 0.891 µM (active) | –
CCC[C@H]1C[C@H](C(=O)N[C@@H]([C@H]2O[C@@H](SC)[C@@H](O)[C@@H](O)[C@@H]2O)[C@H](C)Cl)N(C)C1 | 0.199 µM (active) | –
O=C(/C=C/Sc1ccccc1)c1ccccc1 | 11.2 µM (active) | –
Brc1c(CSc2nc3ccccc3s2)nc2ncccn12 | 6.31 µM (active) | –
